MITF inh: inhibitors of human MITF; O75030; AlphaScreen MITF homodimerization, bead proximity signal; 0.91% of 650,000 active; inhibition, % at 2.6 µM; in the data active means inhibition above about 50%;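 further: 0% = vehicle wells with protein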
FBW7 activator: human FBW7 E3 ligase activation, primary screen | Q969H0 | AlphaScreen FBW7–phospho-cyclin E peptide binding, activator screen | normalized activity (activation), % at 26.1 µM | 0.13% of 650,000 active; in the data active means normalized activity above about 1.9%;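 further: purified mutant Fbw7 with reduced substrate affinity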
Target sequence (Q969H0 whole entry, looked up): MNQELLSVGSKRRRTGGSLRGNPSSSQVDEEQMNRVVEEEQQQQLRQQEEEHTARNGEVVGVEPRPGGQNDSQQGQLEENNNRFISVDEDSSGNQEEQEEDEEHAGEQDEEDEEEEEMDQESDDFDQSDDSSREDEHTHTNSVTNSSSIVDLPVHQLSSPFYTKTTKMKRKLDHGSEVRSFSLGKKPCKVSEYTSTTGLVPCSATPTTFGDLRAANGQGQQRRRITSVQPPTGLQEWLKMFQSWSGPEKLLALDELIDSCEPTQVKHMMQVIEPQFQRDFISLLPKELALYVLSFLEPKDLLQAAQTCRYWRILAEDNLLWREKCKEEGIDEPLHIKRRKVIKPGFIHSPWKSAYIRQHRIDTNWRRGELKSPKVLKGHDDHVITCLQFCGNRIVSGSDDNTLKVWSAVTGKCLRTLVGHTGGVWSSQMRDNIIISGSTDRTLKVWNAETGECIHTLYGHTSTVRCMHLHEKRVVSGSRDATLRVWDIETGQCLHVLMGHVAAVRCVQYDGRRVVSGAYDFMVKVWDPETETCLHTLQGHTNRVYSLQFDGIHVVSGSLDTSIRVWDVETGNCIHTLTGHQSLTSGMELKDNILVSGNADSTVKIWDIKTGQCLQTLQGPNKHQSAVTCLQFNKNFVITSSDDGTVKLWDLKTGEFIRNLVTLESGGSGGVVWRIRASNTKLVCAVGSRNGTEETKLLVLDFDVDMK
GPR151 ag: human GPR151 activation. Q8TDV0. PathHunter beta-arrestin GPR151 cells, luminescence. activation, % at 11.2 µM. 1% of 650,000 active. AID 1508602; in the data active means activation above about 4.9%;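 further: 0% = median of compound wells and 100% = cells with positive control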
TEAD-YAP inh: TEAD-YAP interaction inhibition; HEK-TIYL cells, TEAD-Gal4/YAP UAS-luciferase luminescence; inhibition, % at 9.12 µM; 1.4% of 640,000 active; in the data active means inhibition above about 32%;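 further: 0% = median of test compound wells and 100% = reference inhibitor wells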
* = called active by the depositor. An excerpt weighted towards active compounds, which were near 3.4% of everything screened.

How did Oc1c(CN2CCOCC2)cc(Br)c2cccnc12 do in these assays?
MITF inh: 47; FBW7 activator: 0; GPR151 ag: 1; TEAD-YAP inh: 49*

Results for O=C1C2=C(Nc3[nH]c(=O)[nH]c(=O)c3C2c2ccc(Cl)cc2)c2ccccc21 (configuration not stated) ?
MITF inh: 26; FBW7 activator: 0; GPR151 ag: 0; TEAD-YAP inh: 42*

Results for COc1ccccc1N=C(NN)c1ccc2ccccc2n1 ?
MITF inh: 10; FBW7 activator: 0; GPR151 ag: 0; TEAD-YAP inh: -32

Results for COc1ccccc1Cc1noc(-c2cccc([N+](=O)[O-])c2)n1 ?
MITF inh: 13; FBW7 activator: 0; GPR151 ag: 1; TEAD-YAP inh: 7

How did CN(CCO)c1nc(-c2ccccc2)c2cc(Br)ccc2n1 do in these assays?
MITF inh: -16; FBW7 activator: 0; GPR151 ag: -1; TEAD-YAP inh: -4

What do the screens show for `CCC(C)NC(=O)c1cccc(N2CCCC2=O)c1` (configuration not stated)?
MITF inh: 5; FBW7 activator: 0; GPR151 ag: 0; TEAD-YAP inh: -7

Results for Nc1nc(NCc2cccc(Cl)c2)nn1-c1ccccc1 ?
MITF inh: 13; FBW7 activator: 0; GPR151 ag: 0; TEAD-YAP inh: -63

Results for Cc1ccc(-c2cnc(N3CCC4(CC3)OCCO4)nc2)cc1 ?
MITF inh: 3; FBW7 activator: 0; GPR151 ag: -3; TEAD-YAP inh: -49

What do the screens show for `Fc1ccc(Br)cc1SCCc1ccncc1`?
MITF inh: -1; FBW7 activator: 0; GPR151 ag: -1; TEAD-YAP inh: 5

How did Cc1ccc(C(=O)N/N=C/c2cc(Br)ccc2O)cn1 do in these assays?
MITF inh: 84*; FBW7 activator: -1; GPR151 ag: 0; TEAD-YAP inh: 50*

Results for O=C(CNc1ccc2ccccc2c1)N/N=C/c1ccc(O)cc1O ?
MITF inh: -4; FBW7 activator: 0; GPR151 ag: 2; TEAD-YAP inh: 40*

How did CNC(=O)c1ccccc1Nc1cc(NC(=O)Cc2ccccc2F)ncc1C(F)(F)F do in these assays?
MITF inh: 9; FBW7 activator: 0; GPR151 ag: 0; TEAD-YAP inh: 81*

What do the screens show for `Cc1cc2nc(C3CCCN3C(=O)CN3CCCCC3)[nH]c2cc1C` (configuration not stated)?
MITF inh: 7; FBW7 activator: 0; GPR151 ag: 0; TEAD-YAP inh: -3

What do the screens show for `Cc1cc(OCC(=O)Nc2ccc(F)cc2)ccc1[N+](=O)[O-]`?
MITF inh: 1; FBW7 activator: 0; GPR151 ag: -1; TEAD-YAP inh: -12

Results for CNCCOc1ccccc1-c1ccccc1 ?
MITF inh: 24; FBW7 activator: 0; GPR151 ag: 0; TEAD-YAP inh: 0

Results for N#CC(C#N)=C1C=CC=CN1/C(=C\c1ccccc1)C(=O)c1ccccc1 ?
MITF inh: 12; FBW7 activator: 1; GPR151 ag: 1; TEAD-YAP inh: -5

What do the screens show for `CCc1ccc2c(c1)=C(c1sc(Nc3ccc(F)cc3)nc1O)C(=O)N=2`?
MITF inh: -10; FBW7 activator: 0; GPR151 ag: 0; TEAD-YAP inh: -2

Results for COC(=O)c1nn(-c2ccc(-c3ccccc3)cc2)cc1O ?
MITF inh: 15; FBW7 activator: 0; GPR151 ag: -6; TEAD-YAP inh: 81*

How did C=CCn1c(C)cc(C(=O)CSc2nc3ccccc3[nH]2)c1C do in these assays?
MITF inh: 15; FBW7 activator: 0; GPR151 ag: 0; TEAD-YAP inh: 53*

How did CNc1c([N+](=O)[O-])cnc(N/C=C/C=C/C=C(C#N)C#N)c1C#N do in these assays?
MITF inh: 16; FBW7 activator: 0; GPR151 ag: -1; TEAD-YAP inh: 10

How did O=C(COC(=O)c1ccc2c(c1)S(=O)(=O)c1ccccc1C2=O)Nc1ccccc1 do in these assays?
MITF inh: -1; FBW7 activator: 0; GPR151 ag: 0; TEAD-YAP inh: -6

Results for Cc1ccc(C2=N/C(=C\c3ccccc3OC(=O)c3ccc(Cl)cc3)C(=O)O2)cc1 ?
MITF inh: -8; FBW7 activator: 0; GPR151 ag: -1; TEAD-YAP inh: 45*

How did COc1ccc(C)cc1S(=O)(=O)NC1CCCCCC1 do in these assays?
MITF inh: -3; FBW7 activator: 0; GPR151 ag: -1; TEAD-YAP inh: 7

How did Cc1ccc2nc(-c3ccccc3Cl)cn2c1 do in these assays?
MITF inh: -6; FBW7 activator: 0; GPR151 ag: -7; TEAD-YAP inh: 93*

How did CCOC(=O)c1cccc(NC(=O)/C=C/c2ccccc2[N+](=O)[O-])c1 do in these assays?
MITF inh: 6; FBW7 activator: 0; GPR151 ag: 1; TEAD-YAP inh: 33*

Results for COc1cc([C@@H]2c3cc4c(cc3[C@@H](O[C@@H]3O[C@@H]5CO[C@@H](C)O[C@H]5[C@H](O)[C@H]3O)[C@H]3COC(=O)[C@H]23)OCO4)cc(OC)c1O ?
MITF inh: 0; FBW7 activator: 0; GPR151 ag: 1; TEAD-YAP inh: -35

What do the screens show for `O=C(Nc1ccccc1C(=O)NCc1ccccc1)c1ccc(CN2CCOCC2)cc1`?
MITF inh: -7; FBW7 activator: 0; GPR151 ag: -1; TEAD-YAP inh: 52*

What do the screens show for `C/C(CC(=O)Nc1cccc(C(F)(F)F)c1)=N\NC(=O)c1ccc2ccccc2c1`?
MITF inh: 7; FBW7 activator: 0; GPR151 ag: 0; TEAD-YAP inh: 51*

What do the screens show for `COc1ccc(-c2cc(C(F)(F)F)n3nc(C(=O)NC(C)(C)C)cc3n2)cc1OC`?
MITF inh: -6; FBW7 activator: 1.9*; GPR151 ag: -1; TEAD-YAP inh: -7

What do the screens show for `Cc1ccc2nc(/C(C#N)=C/c3ccccc3O)[nH]c2c1`?
MITF inh: 6; FBW7 activator: 0; GPR151 ag: -9; TEAD-YAP inh: 97*

How did COc1ccc(CCNc2nc(Cl)ncc2C)cc1 do in these assays?
MITF inh: 13; FBW7 activator: 0; GPR151 ag: 1; TEAD-YAP inh: 42*

What do the screens show for `Nc1nonc1C(=O)N/N=C/c1ccc(O)cc1O`?
MITF inh: 94*; FBW7 activator: -1; GPR151 ag: -7; TEAD-YAP inh: 9

What do the screens show for `Cc1c(-c2ccn[nH]2)sc2ccccc12`?
MITF inh: 2; FBW7 activator: 0; GPR151 ag: 0; TEAD-YAP inh: -31

Results for CN1CCN(CCCNC(=O)c2cc3c(-c4ccc(Cl)cc4)nn(C)c3s2)CC1 ?
MITF inh: 14; FBW7 activator: 1; GPR151 ag: 2; TEAD-YAP inh: -5

Results for O=[N+]([O-])c1cccc(S(=O)(=O)NCCc2cn3ccsc3n2)c1 ?
MITF inh: 8; FBW7 activator: 6.2*; GPR151 ag: 1; TEAD-YAP inh: -4

Screens deposited in PubChem BioAssay by The Scripps Research Institute Molecular Screening Center.
